# Assay results published in PubChem BioAssay.
# Activity calls are given as the source filed them. Unless noted, no rule for the calls is given here.
# Assays:
# [1] = compounds binding Alexa647 anti-His antibody – biochemical, small-molecule microarray, 635 nm fluorescence, artefact control for SMM control protein annotation, primary screen (AID 1128); conditions: higher = more signal;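 also: score merges feature fluorescence with signal-to-noise for each printed compound spot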
# [2] = system: Human papillomavirus type 1a E7 protein (residues 1-88); assay: HPV1a E7 small-molecule binders, primary screen, biochemical, small-molecule microarray, residues 1-88, 635 nm (AID 1129); conditions: small-molecule microarray binding, fluorescence 635 nm; higher = more signal
# [3] = target: Focal adhesion kinase 1 (Homo sapiens) (UniProt Q05397); assay: PTK2 protein binding on printed compound slides – biochemical, small-molecule microarray, 635/667 nm fluorescence, BSA, DTT, primary screen (AID 1130); conditions: 635 nm fluorescence, higher = more signal;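 also: composite of spot emission at 667 nm and signal to noise over triplicate slides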
# [4] = system: Fibrinogen (Alexa647-labelled); assay: Alexa647-fibrinogen binding to printed small molecules – biochemical, small-molecule microarray, 635/667 nm fluorescence, artefact control for SMM control-protein annotation, profiling panel (AID 1131); conditions: fibrinogen-A647 binding fluorescence, higher = more signal;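 also: z-score merges 667 nm fluorescence with per-spot signal-to-noise over triplicate slides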
# [5] = target: Follistatin (Homo sapiens) (UniProt P19883); assay: FST protein binding to printed compounds – biochemical, small-molecule microarray, 635/667 nm fluorescence, primary screen (AID 1132); conditions: 635 nm fluorescence, higher = more signal
# [6] = target: Fibroblast growth factor 2 (Homo sapiens) (UniProt P09038); assay: basic fibroblast growth factor binding to printed compounds – biochemical, small-molecule microarray, 635/667 nm fluorescence, primary screen (AID 1133); conditions: FGF2, fluorescence 635/667, higher = more signal
# [7] = JC-1 mitochondrial potential readout, lung cancer cells – cell-based, A549, JC-1 fluorescence, basal, 24 h, 100 nL, profiling panel (AID 1138); conditions: higher = more signal;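 also: A549 lung adenocarcinoma cells under basal conditions with no added stimulus; test concentration not given here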
# Lefty1 = Lefty1 protein binding to printed compounds – biochemical, small-molecule microarray, 635/667 nm fluorescence, primary screen (AID 1139); conditions: fluorescence 635/667, higher = more signal
# [8] = system: wheat germ agglutinin (Triticum aestivum), Alexa647-labelled; assay: Alexa647-WGA lectin binding to printed small molecules – biochemical, small-molecule microarray, 635/667 nm fluorescence, artefact control for SMM control-protein annotation, profiling panel (AID 1140); conditions: WGA-A647 binding, 635 nm fluorescence, higher = more signal;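 also: score merges 667 nm feature emission with signal to noise over triplicate slides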
# [9] = target: Luciferin 4-monooxygenase (Photinus pyralis) (UniProt P08659); assay: inhibition of purified Photinus pyralis luciferase – biochemical, luminescence, purified enzyme, 2006 set, primary screen (AID 1141); conditions: purified firefly luciferase, SteadyGlo luminescence, 30 min; higher = more signal, called active from +8 up or from −8 down;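 also: cell-free assay with purified firefly luciferase at 100 ng per well in PBS; test concentration not given here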
# [10] = system: Wnt5a (protein binding on small-molecule microarray); assay: small molecules binding Wnt5a protein – biophysical, small-molecule microarray, 635/667 nm fluorescence, primary screen (AID 1142); conditions: 635 nm fluorescence, higher = more signal;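 also: fluorescence read at 667 nm with signal to noise per printed feature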
# [11] = ATP-based viability of Huh7 replicon cells – cell-based, CellTiter-Glo luminescence, basal, 48 h, cytotoxicity control for HCV replication inhibitor project, primary screen (AID 1143); conditions: higher = more signal, called active from +8 up or from −8 down;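 also: Huh7 hepatoma cells carrying a hepatitis C replication reporter with no stimulus; test concentration not given here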
# [12] = Pseudomonas biofilm growth suppression – PAO1 strain, BacTiter-Glo luminescence, LB-PBS, primary screen (AID 1144); conditions: P. aeruginosa PAO1 biofilm, 12 h, higher = more signal
# [13] = basal CRE-LacZ reporter activity in PC12 – cell-based, unstimulated, primary screen (AID 1145); conditions: no forskolin, luminescence, 4.5 h, higher = more signal, called active from +8 up or from −8 down
# [14] = forskolin-driven CRE-LacZ activity in PC12 – cell-based, CRE-LacZ reporter, forskolin-stimulated, primary screen (AID 1146); conditions: luminescence, 4.5 h, higher = more signal, called active from +8 up or from −8 down;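 also: PC12 cells with 6xCRE LacZ reporter stimulated by forskolin 10 µM; beta-galactosidase reporter signal reflecting CREB driven transcription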
# [15] = target: Streptavidin (Streptomyces avidinii) (UniProt P22629); assay: compounds binding control protein streptavidin – biophysical, small-molecule microarray, 635/667 nm fluorescence, artefact control for SMM compound annotation, primary screen (AID 1147); conditions: higher = more signal;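 also: signal reflects streptavidin binding to arrayed compounds as a control protein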
# [16] = probe aInhba binding on compound microarray – biochemical, small-molecule microarray, 635/667 nm fluorescence, primary screen (AID 1148); conditions: higher = more signal;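 also: score merges 667nm spot fluorescence with signal-to-noise for antibody binding to printed compounds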
# Torsin-1A (Homo sapiens) [17] = target: Torsin-1A (Homo sapiens) (UniProt O14656); assay: TOR1A wild-type binding on microarray – cell lysate, small-molecule microarray, lysate, 635/667 nm, primary screen (AID 1149); conditions: COS7 hTOR1A-WT lysate, 635 nm fluorescence, higher = more signal
# Torsin-1A (Homo sapiens) [18] = target: Torsin-1A (Homo sapiens) (UniProt O14656); assay: torsin A mutant lysate binding on microarrays – cell lysate, small-molecule microarray, COS7 lysate, 635/667 nm fluorescence, primary screen (AID 1150); conditions: COS7 hTOR1A mutant lysate, 635 nm fluorescence, higher = more signal;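 also: score pools 667 nm emission and signal to noise measuring lysate protein binding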
# [19] = system: Sonic hedgehog protein (Shh); assay: Sonic hedgehog microarray binding compounds – biochemical, small-molecule microarray, 635/667 nm fluorescence, primary screen (AID 1151); conditions: 635 nm fluorescence, higher = more signal;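 also: Shh protein binding to compounds spotted on small-molecule microarray slides; score combines spot fluorescence intensity with signal-to-noise across triplicate slides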
# Fibroblast growth factor 2 (Homo sapiens), sequence (P09038 whole entry, looked up): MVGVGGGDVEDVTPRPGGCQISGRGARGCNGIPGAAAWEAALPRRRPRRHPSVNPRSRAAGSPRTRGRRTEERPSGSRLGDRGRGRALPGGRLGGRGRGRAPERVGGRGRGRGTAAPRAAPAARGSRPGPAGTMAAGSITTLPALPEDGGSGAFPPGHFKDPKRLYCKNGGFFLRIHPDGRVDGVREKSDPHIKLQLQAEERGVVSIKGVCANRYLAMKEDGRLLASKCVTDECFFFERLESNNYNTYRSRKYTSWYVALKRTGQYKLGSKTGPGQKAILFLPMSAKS
# Torsin-1A (Homo sapiens), sequence (O14656 whole entry, looked up): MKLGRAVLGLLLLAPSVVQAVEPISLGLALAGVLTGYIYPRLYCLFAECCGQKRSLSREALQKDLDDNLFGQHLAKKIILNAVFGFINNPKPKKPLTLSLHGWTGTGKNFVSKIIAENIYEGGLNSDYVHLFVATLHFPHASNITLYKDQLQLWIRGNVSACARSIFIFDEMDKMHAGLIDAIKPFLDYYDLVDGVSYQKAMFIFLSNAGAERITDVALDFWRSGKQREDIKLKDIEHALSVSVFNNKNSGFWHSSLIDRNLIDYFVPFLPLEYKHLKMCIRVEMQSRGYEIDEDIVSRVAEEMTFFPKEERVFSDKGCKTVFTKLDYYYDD
# Luciferin 4-monooxygenase (Photinus pyralis), sequence (P08659 whole entry, looked up): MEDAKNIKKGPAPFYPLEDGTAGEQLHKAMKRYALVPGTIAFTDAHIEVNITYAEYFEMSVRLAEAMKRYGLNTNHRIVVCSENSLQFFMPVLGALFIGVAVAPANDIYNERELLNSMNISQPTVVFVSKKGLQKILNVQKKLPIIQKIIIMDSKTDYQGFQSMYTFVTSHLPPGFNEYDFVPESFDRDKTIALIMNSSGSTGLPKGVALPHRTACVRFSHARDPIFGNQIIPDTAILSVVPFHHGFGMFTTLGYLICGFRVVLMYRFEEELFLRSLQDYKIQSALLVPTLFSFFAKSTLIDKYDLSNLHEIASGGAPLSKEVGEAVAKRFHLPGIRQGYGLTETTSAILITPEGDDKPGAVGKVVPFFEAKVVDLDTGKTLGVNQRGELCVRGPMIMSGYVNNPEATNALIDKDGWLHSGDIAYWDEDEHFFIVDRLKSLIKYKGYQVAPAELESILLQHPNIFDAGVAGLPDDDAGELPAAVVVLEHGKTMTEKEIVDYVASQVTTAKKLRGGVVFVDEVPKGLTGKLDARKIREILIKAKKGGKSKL
# Focal adhesion kinase 1 (Homo sapiens), sequence (Q05397 whole entry, looked up): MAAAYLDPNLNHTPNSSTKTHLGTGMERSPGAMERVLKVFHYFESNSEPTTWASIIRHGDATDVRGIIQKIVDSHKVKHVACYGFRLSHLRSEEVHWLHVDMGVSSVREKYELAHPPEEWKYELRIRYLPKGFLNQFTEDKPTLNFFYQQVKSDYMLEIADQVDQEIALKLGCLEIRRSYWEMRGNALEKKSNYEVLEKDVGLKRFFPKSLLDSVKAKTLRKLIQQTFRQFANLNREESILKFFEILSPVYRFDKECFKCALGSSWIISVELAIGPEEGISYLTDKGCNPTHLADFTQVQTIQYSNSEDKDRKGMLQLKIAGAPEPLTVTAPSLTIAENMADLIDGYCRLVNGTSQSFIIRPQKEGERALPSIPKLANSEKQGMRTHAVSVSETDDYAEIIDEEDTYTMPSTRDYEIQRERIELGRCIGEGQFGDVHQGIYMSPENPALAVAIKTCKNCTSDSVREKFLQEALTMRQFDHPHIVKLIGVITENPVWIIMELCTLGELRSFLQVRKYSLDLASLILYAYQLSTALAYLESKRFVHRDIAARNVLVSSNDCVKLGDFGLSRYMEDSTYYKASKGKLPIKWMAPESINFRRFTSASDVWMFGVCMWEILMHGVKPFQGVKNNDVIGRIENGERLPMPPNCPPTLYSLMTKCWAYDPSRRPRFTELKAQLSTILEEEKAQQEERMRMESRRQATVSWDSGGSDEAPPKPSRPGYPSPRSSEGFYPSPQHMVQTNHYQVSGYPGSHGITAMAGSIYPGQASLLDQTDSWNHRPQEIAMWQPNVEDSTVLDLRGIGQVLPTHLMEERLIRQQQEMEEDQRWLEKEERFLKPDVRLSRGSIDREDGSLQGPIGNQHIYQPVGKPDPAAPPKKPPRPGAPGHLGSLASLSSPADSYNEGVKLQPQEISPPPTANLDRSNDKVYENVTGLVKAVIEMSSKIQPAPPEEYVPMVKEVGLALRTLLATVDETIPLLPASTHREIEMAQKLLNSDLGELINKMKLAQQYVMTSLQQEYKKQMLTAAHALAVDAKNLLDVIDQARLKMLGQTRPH
# Follistatin (Homo sapiens), sequence (P19883 whole entry, looked up): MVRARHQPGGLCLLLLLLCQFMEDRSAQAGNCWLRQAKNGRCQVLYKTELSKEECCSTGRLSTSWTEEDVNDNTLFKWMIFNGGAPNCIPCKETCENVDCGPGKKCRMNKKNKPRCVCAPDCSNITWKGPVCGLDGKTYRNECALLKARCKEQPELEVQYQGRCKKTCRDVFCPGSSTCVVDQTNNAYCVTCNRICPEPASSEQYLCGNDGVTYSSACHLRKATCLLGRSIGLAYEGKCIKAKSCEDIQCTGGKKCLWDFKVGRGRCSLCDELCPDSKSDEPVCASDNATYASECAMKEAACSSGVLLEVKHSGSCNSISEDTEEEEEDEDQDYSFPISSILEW
# Streptavidin (Streptomyces avidinii), sequence (P22629 whole entry, looked up): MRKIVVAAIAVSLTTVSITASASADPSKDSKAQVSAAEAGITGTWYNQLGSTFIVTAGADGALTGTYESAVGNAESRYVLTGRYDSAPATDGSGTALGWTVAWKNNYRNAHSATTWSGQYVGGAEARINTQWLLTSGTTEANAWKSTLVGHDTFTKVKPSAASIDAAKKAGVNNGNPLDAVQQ
Compound,composite z-score [1],composite z-score [2],composite z-score [3],composite z-score [4],composite z-score [5],composite z-score [6],z-score [7],composite z-score (Lefty1),composite z-score [8],z-score [9],composite z-score [10],z-score [11],z-score [12],z-score [13],z-score [14],composite z-score [15],composite z-score [16],composite z-score (Torsin-1A (Homo sapiens) [17]),composite z-score (Torsin-1A (Homo sapiens) [18]),composite z-score [19]
CC(C)=NOC(C)CN1CCCc2nc(C)c(C)cc21 (stereo not given),-0.0115,0.964,0.232,0.484,0.724,0.753,0.354,0.947,0.323,0.57 (inactive),0.299,0.431 (inactive),-0.905 (inactive),0.0757 (inactive),-0.263 (inactive),-0.0623,0.0074,0.111,0.386,1.35
CCOC(=O)[C@H](Cc1ccccc1)NC(=O)CCC1CC(OC(=O)NCc2ccc3c(c2)OCO3)CC2(CCCC(COC(=O)NCCOC)O2)O1 (stereo not given in full),0.431,1.14,-0.341,0.69,0.808,0.455,-0.599,1.26,0.581,0.724 (inactive),0.274,-3.06 (inactive),-0.212 (inactive),-0.256 (inactive),0.59 (inactive),0.91,-0.016,0.351,0.291,1.91
CO[C@H]1COC(=O)CCC[C@H](C)[C@H](OC)COC(=O)CC=C[C@@H]1C,1.03,-0.676,-0.0022,-1.52,1.1,1.13,-0.904,0.987,-0.0108,-0.981 (inactive),-0.225,-1.15 (inactive),-0.339 (inactive),-1.29 (inactive),-0.46 (inactive),0.116,-0.154,1.78,1.64,1.79
C#CCCCON=C1[C@H]2CCn3c(=O)n([C@@H](CC)c4ccccc4)c(=O)n3[C@H]2[C@H](O)[C@@H]2O[C@H]12,0.114,-0.256,0.235,-0.509,0.587,0.639,0.351,0.368,0.283,-0.0508 (inactive),0.352,0.222 (inactive),0.453 (inactive),1.15 (inactive),0.253 (inactive),0.017,-0.045,-0.0784,0.472,0.441
CCOC(=O)[C@H](CC(C)C)NC(=O)CCC1CC(OC(=O)NCc2ccc3c(c2)OCO3)CC2(CCCC(COC(=O)NCCc3ccccc3OC)O2)O1 (stereo not given in full),0.746,1.13,0.283,0.669,0.826,1.15,-0.717,0.787,0.196,0.867 (inactive),0.08,-0.556 (inactive),0.162 (inactive),-0.0755 (inactive),0.101 (inactive),0.512,-0.128,-0.0035,0.582,1.19
